Results from publication PMC12670160, “A drug-repurposing screen of FDA- and EMA-approved drugs identifies two NF-κB inhibitors active against eumycetoma” (Journal of Antimicrobial Chemotherapy, 2025).
Read-outs that look alike come from different tables or passages of the source. In all, about 5,300 compounds went through this assay and about 130 (2.5%) showed an effect of 50% or more. This excerpt belongs to a sample that is enriched for strong results.

System: M. mycetomatis strain mm55
Settings: 96 h, 2 µM

| Compound | % viability (m. mycetomatis hyphae) | % viability (primary screen, metabolic activity vs growth control, inhibitor) |
| --- | --- | --- |
| OCC(Br)(Br)Br [ONC0003374, 222tribromoethanol] | 70.94% | – |
| CC(=O)O[C@H]1CC[C@@]2(C)C(=CCC3C2CC[C@]2(C)C(=O)CCC32)C1 (stereo partly drawn) [ONC0003269, prasterone acetate] | 44.2% | – |
| COc1cc2cc(c1Cl)N(C)C(=O)C[C@H](OC(=O)C(C)C)[C@]1(C)O[C@H]1[C@H](C)[C@@H]1C[C@@](O)(NC(=O)O1)[C@H](OC)/C=C/C=C(\C)C2 [ONC0000769, ansamitocin p3] | 44.45% | – |
| COC(=O)C1=C(C)NC(C)=C(C(=O)OCCCN2CCC(c3ccccc3)(c3ccccc3)CC2)[C@@H]1c1cccc([N+](=O)[O-])c1 [ONC0000198, dexniguldipine] | 76.6% | – |
| Cc1ncc(OC[C@@]2(c3cccc(F)c3)C[C@H]2C(=O)Nc2ccc(F)cn2)c(C)n1 [ONC0001232, lemborexant] | 126.3% | – |
| COC(=O)CC[C@@H]1N=C(c2ccccn2)c2cc(Br)ccc2-n2c(C)cnc21 [ONC0001123, remimazolam benzenesulfonate] | 82.85% | – |
| Cc1[nH]c2ccc(O)cc2c1CCN [ONC0000021, 2methyl5hydroxytryptamine] | 80.31% | – |
| Ic1cncc(OC[C@@H]2CCN2)c1 [ONC0001838, 5iodoa85380] | 120.9% | – |
| C[C@@H](N)C(=O)N[C@@H](CO)C(=O)N[C@H](C(=O)N[C@H](C(=O)N[C@H](C(=O)N[C@@H](CC(N)=O)C(=O)N[C@@H](Cc1ccc(O)cc1)C(=O)N[C@H](C(N)=O)[C@@H](C)O)[C@@H](C)O)[C@@H](C)O)[C@@H](C)O [ONC0001968, dapta] | – | 96.08% |
| COc1ccc(C(=O)c2c(C)n(CCN3CCOCC3)c3ccccc23)cc1 [ONC0001936, pravadoline] | 72.97% | – |
| C[C@]12CC[C@H](O)C[C@@H]1CC[C@@H]1[C@H]2CC[C@]2(C)C(=O)CC[C@@H]12 [ONC0005247, epiandrosterone 3androsterone] | 106.6% | – |
| CC(=O)O[C@H]1CC[C@@]2(C)C(=CC(=O)[C@@H]3[C@@H]2CC[C@]2(C)C(=O)CC[C@@H]32)C1 [ONC0002730, 7oxodehydroepiandrosterone acetate] | 95.04% | – |
| NC(=S)N/N=C/c1coc2ccccc2c1=O [ONC0001578, fpa124] | 55.38% | – |
| CC(=O)NCCCOc1ccc(C(=O)N2CCC(N3C(=O)CCc4ccccc43)CC2)cc1 [ONC0002419, fuscoside] | 92.96% | – |
| COc1ccc(C(=O)c2c(C)n(CCN3CCOCC3)c3cc(I)ccc23)cc1 [ONC0003455, am630 iodopravadoline] | 49.32% | – |
